Most compounds without a hit are left out; they make up all but 2.6% or so of the library.
PfM18AAP inh-1: blocks P. falciparum M18 aspartyl aminopeptidase; recombinant PfM18AAP, H-Glu-NHMec fluorogenic cleavage; inhibition, % at 7.35 µM; 1.2% of 290,000 active;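 active means inhibition above the campaign mean inhibition over all tested compounds plus 3 SD, cut at about 28% in these data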
Exocytosis inh: lytic granule exocytosis inhibition. 0.66% of 360,000 active. inhibition, % at 10 µM. TALL-104 LAMP-1 surface exposure, flow cytometry; cells stimulated with thapsigargin and PMA;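 active means inhibition above about 55%, limit read from the data; inconclusive means no clear call, values can overlap the other calls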
Rce1 inhib: blocks yeast Ras-converting enzyme | calls only | 0.27% of 290,000 active | AID 2563 | yeast membranes, quenched prenylated peptide cleavage fluorescence;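 active means fall in fluorescence gain of 50% or more versus controls, with final raw signal at or below 3038400; inconclusive means same 50% fall but final raw signal above 3038400; inactive means fall in fluorescence gain under 50%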
Target sequence (Q03530 whole entry, looked up): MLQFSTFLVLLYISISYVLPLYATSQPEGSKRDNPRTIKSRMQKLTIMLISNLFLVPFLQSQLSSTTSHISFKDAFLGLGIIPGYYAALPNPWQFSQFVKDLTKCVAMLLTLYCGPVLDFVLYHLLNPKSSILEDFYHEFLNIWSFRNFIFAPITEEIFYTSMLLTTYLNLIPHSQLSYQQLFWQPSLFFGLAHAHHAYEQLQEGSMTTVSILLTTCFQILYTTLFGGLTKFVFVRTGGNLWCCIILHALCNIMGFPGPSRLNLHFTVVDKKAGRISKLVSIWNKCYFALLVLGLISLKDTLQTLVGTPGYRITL
ABHD5-PLIN5 inh: inhibitors of human ABHD5-perilipin-5 interaction | Split G. princeps luciferase complementation, luminescence, 4 h | inhibition, % at 4 µM | 0.78% of 360,000 active | AID 602281;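 active means inhibition above the mean inhibition across every tested compound plus 3 SD, cut at about 22% in these data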
Platelet DG rel: modulates dense granule release in human platelets. human platelet-rich plasma, SFLLRN dense granule ATP release, luminescence. inhibition, %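 (compounds screened at 7.5 µM in platelet-rich plasma)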. 0.22% of 300,000 active. AID 1663;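 active means mean replicate score, as percent of positive control, at or above 50; inconclusive means mean below 50 but at least one replicate at or above 50; inactive means mean and every replicate below 50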
PfM18AAP inh-2: confirmation of Plasmodium falciparum M18 aspartyl aminopeptidase inhibitors; shares compounds with PfM18AAP inh-1; recombinant PfM18AAP, H-Glu-NHMec fluorogenic cleavage; inhibition, % at 7.35 µM; 28% of 2,400 active; AID 2170;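 active means mean inhibition over replicate wells above the hit cutoff set for the earlier primary screen, cut at about 29% in these data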
CTSL1 confirm: counter-screen for PFM18AAP inhibitors: confirmation of human cathepsin L inhibitors. shares compounds with PfM18AAP inh-1. purified cathepsin L1, Z-Leu-Arg-MCA fluorescence. inhibition, % at 5.96 µM. 2,400 tested, under 10 active. AID 2178;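 active means average inhibition across replicates above the hit cutoff set in the earlier primary screen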
Target sequence (P07711 whole entry, looked up): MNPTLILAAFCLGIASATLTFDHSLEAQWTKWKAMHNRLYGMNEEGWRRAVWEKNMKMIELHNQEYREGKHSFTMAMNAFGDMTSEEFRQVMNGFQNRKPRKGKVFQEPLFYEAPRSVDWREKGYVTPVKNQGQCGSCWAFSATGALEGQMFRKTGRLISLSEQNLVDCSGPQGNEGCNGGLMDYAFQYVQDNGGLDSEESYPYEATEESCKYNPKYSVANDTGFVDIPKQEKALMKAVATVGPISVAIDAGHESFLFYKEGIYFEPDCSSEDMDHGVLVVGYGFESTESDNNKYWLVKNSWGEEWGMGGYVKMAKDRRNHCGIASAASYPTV
Of the large screens only hits and unclear results are named; the others gave an inactive call (follow-up assays come after a bar, where shown).

COC(=O)c1cc2nc(-c3ccccc3)cc(C)n2n1	none (no result: Rce1 inhib)
CC(Sc1ccccc1)C(=O)NN=C1CCN(C)CC1 (configuration not stated)	none
O=C(O)c1ccc2c(c1)S(=O)(=O)c1cc(N3CCN(c4ncccn4)CC3)ccc1C2=O	none (no result: PfM18AAP inh-1, Rce1 inhib, Platelet DG rel)
COc1ccc(C)cc1NC(=O)NCc1ccccc1F	none
O=c1cc2c(=O)oc3cc(O)c(O)oc3c2c(O)c1O	PfM18AAP inh-1 59.3 | PfM18AAP inh-2 30.7 | CTSL1 confirm inactive
COc1ccc(O)c(C(=O)C2c3ccccc3C(=O)N2c2ccc(C)cc2)c1 (configuration not stated)	PfM18AAP inh-1 40.1 | PfM18AAP inh-2 inactive | CTSL1 confirm inactive
O=C(CCC(=O)OCC(=O)c1ccc([N+](=O)[O-])cc1)NC1CCCCC1	PfM18AAP inh-1 34 | PfM18AAP inh-2 inactive | CTSL1 confirm inactive
CCOc1ccc(C(c2c(C)n(C)n(-c3ccccc3)c2=O)c2c(C)n(C)n(-c3ccccc3)c2=O)c(O)c1	none (no result: PfM18AAP inh-1)
N#CCCN(Cc1cccnc1)C(=S)NC(=O)c1ccc(S(=O)(=O)N2CCCC2)cc1	none
Cc1cc(C)n2c(SCC(O)=C(C#N)c3nc4ccccc4[nH]3)nnc2n1	none (no result: PfM18AAP inh-1, Rce1 inhib, Platelet DG rel)
CCOc1ccc(-c2nc(N)nc(C)c2-c2ccc(Cl)cc2)c(O)c1	none
O=C(NCc1nc2ccccc2[nH]1)C1=C[C@H](c2ccccc2)C[C@H](OCc2ccc(CO)cc2)O1	none
CC(=O)NC(CC(=O)NNC(=O)c1cc2ccccc2cc1O)c1ccccc1 (configuration not stated)	PfM18AAP inh-1 32 | PfM18AAP inh-2 inactive | CTSL1 confirm inactive
Cc1nnc(N/N=C/c2ccc(Br)cc2)n1N	PfM18AAP inh-1 48, Exocytosis inh 78 | PfM18AAP inh-2 inactive | CTSL1 confirm inactive
Cc1cc(Br)ccc1SCC(=O)NCC(c1ccco1)N1CCCCC1 (configuration not stated)	none (no result: PfM18AAP inh-1)
CCCN(C(=O)CSc1nc2cc(S(=O)(=O)N(CC)CC)ccc2o1)C1CCS(=O)(=O)C1 (configuration not stated)	none (no result: PfM18AAP inh-1)
C=CCn1c(-c2ccoc2)n[nH]c1=S	PfM18AAP inh-1 49 | PfM18AAP inh-2 inactive | CTSL1 confirm inactive
O=c1cc(-c2ccccc2Cl)oc2c(NS(=O)(=O)c3cc(Cl)cc(Cl)c3O)ccc(O)c12	none
FC(F)(F)c1cnc(Sc2ncn[nH]2)c(Cl)c1	PfM18AAP inh-1 92.4 | PfM18AAP inh-2 82.8 | CTSL1 confirm inactive
Cc1cc(/C=N/Nc2ccc([N+](=O)[O-])cn2)c(C)n1-c1ccc(C(=O)O)cc1	PfM18AAP inh-1 50 | PfM18AAP inh-2 inactive | CTSL1 confirm inactive
Cc1cc(NC(=O)c2ccco2)c(=O)n(Cc2cccc(C(F)(F)F)c2)c1	none
O=c1c(C(c2ccc(Br)cc2)c2c(O)nc3n(c2=O)CCCS3)c(O)nc2n1CCCS2	none
CCN(CCNc1ccc(Cl)cc1[N+](=O)[O-])C(=O)c1cc([N+](=O)[O-])c(N(C)C)cc1OC	none
O=C(O)C(c1ccccc1)N1C(=O)/C(=C\c2ccc(O)c(O)c2)SC1=S (configuration not stated)	PfM18AAP inh-1 49.5 | PfM18AAP inh-2 28.2 | CTSL1 confirm inactive
O=c1c2ccccc2c(/C=N/c2ncn[nH]2)c(O)n1Cc1ccccc1	PfM18AAP inh-1 54 | PfM18AAP inh-2 inactive | CTSL1 confirm inactive
Cc1ccc(C(=O)NC(=S)Nn2cnnc2)cc1	PfM18AAP inh-1 83.6 | PfM18AAP inh-2 60.3 | CTSL1 confirm inactive
CCOc1ccccc1C(=O)N/N=C/c1coc2ccc(Cl)cc2c1=O	PfM18AAP inh-1 33 (no result: Platelet DG rel) | PfM18AAP inh-2 inactive | CTSL1 confirm inactive
O=S(=O)(NNC(=S)Nc1ccc(S(=O)(=O)Nc2ncccn2)cc1)c1ccc(Br)cc1	PfM18AAP inh-1 41 | PfM18AAP inh-2 inactive | CTSL1 confirm inactive
COc1ccc(-c2nn(-c3ccccc3)cc2C(=O)O)cc1OC	none
N#CC1=C2SCN(Cc3ccco3)CN2C(=O)CC1c1ccc(Cl)cc1 (configuration not stated)	none
Cc1ccc(/C=C/C(=O)Nn2cnnc2)cc1	PfM18AAP inh-1 41.2 | PfM18AAP inh-2 51.3 | CTSL1 confirm inactive
O=C1/C(=C\c2cccc(O)c2O)SC(=S)N1Cc1ccccc1	PfM18AAP inh-1 58 | PfM18AAP inh-2 inactive | CTSL1 confirm inactive
Cc1c(C)n(CCc2ccccc2)c2ncnc(NN)c12	PfM18AAP inh-1 44.3 | PfM18AAP inh-2 inactive | CTSL1 confirm inactive
O=C1C2CCCN2C(c2cccs2)N1c1ccc(F)cc1 (configuration not stated)	none
Cc1ccc(NS(=O)(=O)c2cc(NC(=O)c3ccc4c(c3)NC(=O)CS4)ccc2C)c(C)c1	PfM18AAP inh-1 48 | PfM18AAP inh-2 inactive | CTSL1 confirm inactive
O=C(CSc1ncn[nH]1)Nc1ncc(C(F)(F)F)cc1Cl	PfM18AAP inh-1 83.9 | PfM18AAP inh-2 74.4 | CTSL1 confirm inactive
COc1ccc(C(=O)Nc2ccc(N3CCCC3)cc2)cc1Br	none
CCCn1c(=S)[nH]c2cc(C(=O)N3CCc4ccccc4C3)ccc2c1=O	none
Nn1cnnc1N/N=C/c1cccc(Cl)c1Cl	PfM18AAP inh-1 52 | PfM18AAP inh-2 inactive | CTSL1 confirm inactive
COc1cc(C(c2c(C)[nH][nH]c2=O)c2c(C)[nH][nH]c2=O)cc(Br)c1OC	PfM18AAP inh-1 38 | PfM18AAP inh-2 inactive | CTSL1 confirm inactive
Cc1cc(C(=O)N/N=C/c2ccc(O)c(O)c2O)c(C)n1-c1ccccc1	PfM18AAP inh-1 49 | PfM18AAP inh-2 inactive | CTSL1 confirm inactive
C/C(=N\NC(=O)Cc1csc(N2CCOCC2)n1)c1ccccc1	none
Cc1csc(SCC(=O)Nc2ccc3[nH]c(=O)[nH]c3c2)n1	none (no result: PfM18AAP inh-1, Rce1 inhib, Platelet DG rel)
C/C(=N\NC(=O)c1cc(O)ccc1O)c1cccc(NC(=O)c2ccc(Cl)cc2)c1	PfM18AAP inh-1 36 | PfM18AAP inh-2 inactive | CTSL1 confirm inactive
COc1cccc(NC(=O)C(OC(=O)/C=C/c2ccc3c(c2)OCO3)c2ccccc2)c1 (configuration not stated)	PfM18AAP inh-1 32.4 | PfM18AAP inh-2 inactive | CTSL1 confirm inactive
N#Cc1nc(-c2ccc(OCc3ccc(Cl)cc3)cc2)oc1NCc1cccnc1	none
Cc1ccccc1-n1c(C)cc(/C=N/Nc2ccc([N+](=O)[O-])cn2)c1C	PfM18AAP inh-1 45 | PfM18AAP inh-2 inactive | CTSL1 confirm inactive
CN(C)/N=C/c1ccc([N+](=O)[O-])cc1[N+](=O)[O-]	PfM18AAP inh-1 34 | PfM18AAP inh-2 inactive | CTSL1 confirm inactive
O=[N+]([O-])c1ccc(N2CCSCC2)cc1	none
CNC(=O)C1C(=S)NC(N)=C(C#N)C1c1ccccc1 (configuration not stated)	PfM18AAP inh-1 47, Exocytosis inh 69 | PfM18AAP inh-2 inactive | CTSL1 confirm inactive
CCc1nnc(NC(=O)CSc2nnc(CNC(=O)c3ccc(OC)c(OC)c3)o2)s1	PfM18AAP inh-1 42 | PfM18AAP inh-2 inactive | CTSL1 confirm inactive
COc1ccccc1-n1cc(-c2ccccc2)[nH]c1=S	none
O=C(NCCc1ccccc1)c1ccc(NS(=O)(=O)c2ccc3[nH]c(=O)[nH]c3c2)cc1	none (no result: PfM18AAP inh-1)
CC(C)n1c(=O)[nH][nH]c1=S	PfM18AAP inh-1 57 | PfM18AAP inh-2 36 | CTSL1 confirm inactive

Assay outcomes as filed in PubChem BioAssay.
